Our source for the growth values is PubChem BioAssay (NCI).

Common to all, as to assay: NCI-60 one-dose screen, 48 h (100 = growth as untreated, 0 = no growth, -100 = all killed)
Holding throughout (settings): 10 µM unless noted

For experiment [1], the system named is DU-145 prostate.
Experiment [2] concerns K-562 leukemia.
Experiment [3] concerns MALME-3M melanoma.
Experiment [4] deals with MDA-MB-231 breast.
Experiment [5] relates to RXF 393 renal.
Experiment [6] relates to SF-268 CNS.
The subject of experiment [7] is SF-295 CNS.
For experiment [8], the system named is SF-539 CNS.
The test system of experiment [9] is UACC-257 melanoma.
In experiment [10] the test system is M14 melanoma.
The test system of experiment [11] is HCT-15 colon.
For experiment [12], the system named is HT29 colon.
In experiment [13] the test system is SNB-75 CNS.
The test system of experiment [14] is SNB-19 CNS.
The subject of experiment [15] is U251 CNS.
For experiment [16], the system named is PC-3 prostate.
Experiment [17] deals with SK-MEL-5 melanoma.
The subject of experiment [18] is UACC-62 melanoma.
Experiment [19] relates to LOX IMVI melanoma.
Experiment [20] deals with SK-MEL-28 melanoma.

Compounds without any hit were thinned out: in the full panel of roughly 83,000, 20% have a hit.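 Method: cells in 96-well plates; compound added at one concentration; 48 h incubation; percent growth measured; values under 10 scored active.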 Values without a mark were called inactive. Activity calls are given as the source filed them.

As to `O=C(/C=C/c1cccs1)Nc1ncc(Cc2ccccc2F)s1`, the growth in experiment [1] is 11.4%; in experiment [2] it was 24%; in experiment [3] it was 40.5%; in experiment [4] it was 33.8%; in [5], -32.4% (active); in [6], 55.9%. Moreover, the growth in [7] was 9.52% (active); in experiment [8] it was -4.04% (active); in experiment [9], 58.6%; in experiment [10], -3.15% (active); in [11], 27.1%; in experiment [12], 8.61% (active). For the same compound, the growth in experiment [13] was -7.95% (active); in [14], 28.9%; in [15], 17%; in experiment [16], 29.6%; in experiment [17] it was 6.05% (active); in experiment [18] it was 16.8%. For the same compound, the results for the growth in experiment [19] and in experiment [20] were 20.4% and 54.4%, respectively.
Consider `O=C(NNC(=O)c1ccc(NC(=O)c2ccccn2)cc1)Nc1ccc([N+](=O)[O-])cc1`, for which the growth was 106% in [1]; 107% in experiment [2]; 98% in experiment [3]; 103% in [4]; 99.9% in [5]; 95.5% in [6]. Besides, the growth in [7] was 98.9%; in [8], 60.9%; in experiment [9], 106%; in [10] it was 100%; in experiment [11], 100%; in experiment [12], 110%. For the same compound, the growth was 81.4% in experiment [13]; 83.6% in [14]; 78.5% in experiment [15]; 94.5% in [16]; 102% in experiment [17]; 94% in experiment [18]. Besides, the growth in [19] is 105%; in experiment [20], 99%.
In the case of `c1cc2c(ccc3[nH]c(-c4ccc5[nH]ncc5c4)c4c(c32)CCCC4)n1`, the growth in experiment [1] is 66%; in experiment [2], 2.93% (active); in experiment [3] it was 35.9%; in [4] it was 78.4%; in [5], 89.3%; in experiment [6], 62.3%. The growth was 63.6% in experiment [7]; 62.9% in experiment [8]; 74.9% in experiment [9]; 61.9% in experiment [10]; 61.6% in experiment [11]; 51.7% in [12]. The growth in [13] is 62.1%; in [14], 44.5%; in [15], 36.8%; in [16], 28.4%; in experiment [17] it was 61.7%; in experiment [18], 54.6%. In addition, the growth was 61.5% in experiment [19] and 67.3% in experiment [20].
For the compound `COc1ccc(/C=N\Nc2nc(SCCC(C)C)nc(-c3ccc(OC)cc3)c2C#N)cc1`, the growth in experiment [1] is 72.8%; in experiment [2], 82%; in [3], 64.6%; in experiment [4], 77.6%; in experiment [5], 80.5%; in experiment [6], 78.9%. The growth is 17.4% in experiment [7]; 24.6% in [8]; 91.6% in experiment [9]; 87.6% in experiment [10]; 74.6% in [11]; 55% in [12]. Also, the growth in [13] is -19.4% (active); in experiment [14], 69.5%; in experiment [15] it was 7.04% (active); in experiment [16] it was 72.3%; in experiment [17], 94.3%; in [18], 79.1%. For the same compound, the results for the growth in experiment [19] and in experiment [20] were 66% and 104%, respectively.
As for `Cn1ccnc1C(=O)/C=C/c1ccc(C(=O)Nc2ccc(Cl)cc2)cc1`, the growth in experiment [1] was 10.9%; in experiment [2], 2.13% (active); in experiment [3] it was 51.5%; in experiment [4] it was 1.85% (active); in experiment [5], -57.1% (active); in experiment [6], 0.451% (active). Besides, the growth in [7] is 27.3%; in experiment [8], -73.4% (active); in experiment [9], 51.6%; in [10] it was 6.17% (active); in experiment [11], -13.2% (active); in experiment [12], 2.78% (active). Besides, the growth was -3.04% (active) in [13]; -3% (active) in experiment [14]; -50.1% (active) in experiment [15]; -6.8% (active) in [16]; 32.3% in experiment [17]; 16.6% in experiment [18]. The growth in experiment [19] is -84.8% (active); in experiment [20], 62.4%.
As to `Cn1cc(-c2ccc3nc(-c4ccc(CC(=O)ONc5cc(C(C)(C)C)on5)cc4)cnc3c2)cn1`, the growth in [1] was 35.1%; in [2], 10.3%; in [3], 22.4%; in [4], 39.1%; in experiment [5], 28.8%; in experiment [6], 33.5%. Also, the growth in experiment [7] is 38.1%; in experiment [8], 17%; in experiment [9] it was 39.8%; in experiment [10], 18.7%; in experiment [11], 16.5%; in [12], 39.6%. Further, the growth in experiment [13] is 37.4%; in experiment [14], 67.4%; in [15], 32.3%; in experiment [16] it was 34.8%; in [17], 58.8%; in experiment [18], 27.6%. The growth in [19] is 30.5%; in experiment [20] it was 44.4%.
For `N#Cc1nc(-c2ccccc2)oc1S(=O)(=O)N1CCN(c2ccccc2)CC1`, the growth is 107% in experiment [1]; 34.9% in [2]; 90.1% in [3]; 105% in experiment [4]; 114% in [5]; 107% in [6]. The growth was 105% in [7]; 100% in experiment [8]; 92.7% in experiment [9]; 81.1% in experiment [10]; 44.2% in experiment [11]; 86.5% in [12]. The growth in experiment [13] was 66.7%; in experiment [14] it was 99.6%; in experiment [15], 98.9%; in experiment [16], 94.9%; in [17], 90%; in experiment [18], 84.4%. Also, the growth is 39.7% in experiment [19] and 106% in [20].
For `O=C(O)CCCN1C(=O)/C(=C/c2cn(-c3ccccc3)nc2-c2ccc([N+](=O)[O-])cc2)SC1=S`, the growth in experiment [1] is 58.5%; in experiment [2], 56.5%; in [3], 52.1%; in [4], 85.5%; in [5], 86.7%; in experiment [6], 52.8%. In addition, the growth is 34.8% in experiment [7]; 55.5% in [8]; 84.6% in experiment [9]; -8.74% (active) in experiment [10]; 35.8% in [11]; 87.1% in experiment [12]. Further, the growth is 95.7% in [13]; 48.9% in experiment [14]; 38.2% in experiment [15]; 56.4% in experiment [16]; 52.7% in experiment [17]; 47% in experiment [18]. In addition, the growth was 46.2% in [19] and 49.4% in [20].
